# From PubChem BioAssay
# This excerpt belongs to a sample that is enriched for hits.
# LASV entry inh: inhibitors of Lassa virus binding or cell entry; Lassa virus pseudotype entry inhibition, cell reporter; Potency, µM (highest dose often 37.9 µM), most hits filed as inhibitors; 300,000 tested, 1.2% active; AID 540256; calls by dose curve; tested in HEK293 cells; note: nearly all actives have a fitted effect of over 50% in size
# Marburg entry inh: blocks Marburg virus binding to or entry into cells | Marburg virus pseudotyped entry inhibition, cell reporter | Potency, µM (series often up to 37.8 µM), actives largely listed as inhibitors | 300,000 tested, 1.8% active | AID 540276; calls by dose curve; tested in HEK293 cells
# VACV Venus inh: vaccinia inhibition (Venus reporter) | Vaccinia virus Venus reporter expression, fluorescence | Potency, µM (titrated, usually from 36.5 µM), actives largely listed as inhibitors | 330,000 tested, 0.46% active | AID 720580; calls by dose curve; tested in A549 cells; note: nearly all actives have a fitted effect of over 30% in size
# Cycloheximide cs: counter-screen for Shiga toxin inhibitors: cycloheximide protein synthesis inhibition | 300,000 tested, 12% active | cell reporter, cycloheximide protein synthesis inhibition counterscreen | AID 2314 | max response, %; in the data active = max response mostly above about 13%, no sharp cut-off; inactive = mostly below about 14%; note: read at 38.3 µM for the half of the compounds with a filed dose
# Vaccinia mCherry: inhibitors of vaccinia virus infection (mCherry reporter signal). Vaccinia virus mCherry reporter infection, fluorescence. Potency, µM (top dose mostly 36.5 µM), actives largely listed as inhibitors. 310,000 tested, 0.63% active; calls by dose curve; tested in A549 cells; note: nearly all actives have a fitted effect of over 35% in size
# Shiga inhibitor: Shiga toxin inhibition; Vero cells, Shiga toxin protein synthesis inhibition reporter; 290,000 tested, 9.2% active; inhibition, % at 38.7 µM; AID 2315; in the data active = inhibition mostly above about 28%, no sharp cut-off; inactive = mostly below about 43%
# Hits are given with their value; i = inactive; ? = inconclusive; nt = no result shown; + = active, no number; [ ] = remark or other dose.
SMILES,LASV entry inh,Marburg entry inh,VACV Venus inh,Cycloheximide cs,Vaccinia mCherry,Shiga inhibitor
CCn1nc(/C=C/c2ccccc2)nc2c(=O)n(C)c(=O)nc1-2,7.9µM,0.71µM,2.8µM,i,2.5µM,i
CC(C)C[C@H]1CN(CCCC[C@H]2CNC(=O)C(=O)N2CC2CCCCC2)C(=O)C(=O)N1CCC1CCCCC1,nt,nt,i,nt,i,nt
O=C(O)Cc1ccc(C(=O)c2ccc(Cl)cc2)s1,i,i,i,i,i,i
C#CC[C@@]1(C(=O)OC)C=C[C@@H](C)[C@H](c2ccccc2Br)N1C(=O)C(F)(F)F,nt,i,nt,nt,nt,nt
COC(=O)c1ccc2nc(C)c(C)nc2c1,i,i,nt,i,nt,i
CN(C)c1ccc(C(=O)OCC(=O)N2CCOCC2)cc1,i,i,i,23,i,i
Cc1ccc(/C=N/N2C(=O)c3ccccc3NC2c2ccc(C)cc2)cc1 (stereo unspecified),i,?,i,82,i,96
COc1cc(C2/C(=C(\O)c3ccc4c(c3)CC(C)O4)C(=O)C(=O)N2CCCn2ccnc2)cc(OC)c1OC (stereo unspecified),i,i,i,i,i,i
COc1ccc(C(C)(O)c2nc(-c3ccc(N(C)C)cc3)cs2)cc1 (stereo unspecified),nt,nt,i,nt,?,nt
Cc1cc(/C=C2\SC(N)=NC2=O)c(C)n1-c1ccccc1,?,?,i,36.3,nt,i
COC(=O)C1CC(=O)c2ccsc2C1 (stereo unspecified),i,?,i,i,i,i
O=c1[nH]c(-c2ccccc2)nc(-c2ccccc2)c1Cl,i,i,i,nt,i,nt
O=C(NCCN1CCOCC1)c1cc2ccccc2oc1=O,i,?,i,i,i,35.2
O=C(CCNc1ccc(F)c(Cl)c1)c1ccco1,i,i,?,i,?,i
O=C(CNC(=O)c1ccccc1Cl)Nc1ccc(F)cc1,i,?,i,19.5,i,i
CC(=O)N1CCc2c(sc(NC(=O)c3ccc(S(=O)(=O)N(C)C)cc3)c2C#N)C1,nt,i,i,nt,i,nt
O=C(O)[C@@H]1CSCN1S(=O)(=O)c1cccc2nsnc12,nt,i,nt,nt,nt,nt
COc1cc(/C=C(/C#N)c2ccccc2)ccc1Oc1ccc([N+](=O)[O-])cn1,i,i,nt,i,nt,i
Cc1ccc(C(=O)C(C)Sc2nnc(N)s2)cc1 (stereo unspecified),i,i,i,15,i,i
O=C(N/C=C/c1ccccc1)Nc1ccc(Cl)cc1,?,i,i,74,i,198
Cc1ccc(N2C(=O)CC3(CCCC3)CC2=O)cc1,i,i,i[7.34 µM],17,i[7.34 µM],i
CC(C)(C)n1cnc2cc(NCc3ccc(Br)cc3)ccc21,i,?,i,46.9,i,116.9
CCn1c(SCC(=O)Nc2ccc(-c3nc4ccc(C)cc4s3)cc2)nnc1-c1ccccc1,i,i,nt,33.9,nt,58.9
COc1ccc(OC)c(-c2cc(C3CCN(c4cc(Cl)nc(N)n4)CC3)[nH]n2)c1,?,?,?,i,13µM,i
O=C(O)CCCCCCCCCCP(=O)(c1ccccc1)c1ccccc1,i,i,i,i,i,i
SMILES,LASV entry inh,Marburg entry inh,VACV Venus inh,Cycloheximide cs,Vaccinia mCherry,Shiga inhibitor
Cc1c(Cl)c([N+](=O)[O-])nn1CC(=O)N1CCCc2ccccc21,i,i,i,25,i,i
CCOc1ccccc1C(=O)N[C@H](C(=O)OCc1cc([N+](=O)[O-])cc2c1OCOC2)C(C)C,?,11.2µM,?,i,?,i
N/C(=N\OC(=O)CCC1CCCC1)c1cccnc1,i,?,i,15,i,i
C/C(=N/NC(=O)c1ccc(Br)s1)c1cccnc1,nt,nt,nt,23.5,nt,i
O=C(C[n+]1cccc(CO)c1)Nc1nc2ccccc2s1,nt,nt,nt,34,nt,i
COc1ccccc1OCc1ccc(C(=O)Nc2ccc(Cl)cn2)o1,i,?,i,11.7,i,i
Cc1ccccc1NC(=O)Cc1nc(COC(=O)c2cc(Cl)ccc2O)cs1,i,?,i,i,i,i
CC[C@]12c3[nH]c4ccc(OC)cc4c3CCN1C(=O)C(CC(=O)NC/C=C(\C)CCC=C(C)C)C[C@@H]2C(=O)N1CCN(C(=O)C2CC2)CC1 (stereo partly specified),nt,i,i,nt,i,nt
CC(=O)c1cccc(NC(=O)c2ccc([N+](=O)[O-])o2)c1,?,?,i[7.34 µM],nt,i[7.34 µM],nt
COc1ccc(-c2noc(-c3ccccc3-c3ccccc3)n2)cc1,i,i,nt,i,nt,i
O=C(c1ccccc1)N1CCCCC1,nt,nt,i,nt,i,nt
Cn1c(Cc2cccs2)nnc1SCC(=O)Nc1ccccc1F,i,i,i,nt,i,nt
CN(C)/C=C/c1onc(-c2c(F)cccc2Cl)c1C#N,i,i,i,27.5,i,109.0
Cn1c(SCc2c(F)cccc2Cl)nnc1-c1cccs1,?,?,nt,28,nt,68
COc1ccc(CNC(=O)Cn2cccc2C(=O)c2ccccc2C)cc1,i,?,i,71.3,i,59.6
Fc1ccc(CSc2nnc(Cc3sc(-c4ccccc4)nc3-c3ccccc3)o2)cc1,i,i,i,i,nt,i
COC1(C#C[C@@H]2C=C[C@H](OC(C)=O)[C@@H](COC(C)=O)O2)CCCCC1,?,i,nt,nt,nt,nt
Cc1ccccc1Nc1nc(-c2sc(NC(=O)c3cccc(Cl)c3)nc2C)cs1,nt,i,nt,19,nt,i
COc1ccc(NC(=O)c2onc(C)c2Cl)cc1OC,nt,i,i,51,i,49
CC(C)(C)c1ccc(OCCC(=O)NC2=NCCS2)cc1,?,i,i,11.9,i,i
CC1=CC(O)=NS(=O)(=O)O1,nt,nt,i,nt,i,nt
Cc1ccc(C)c(-n2nnnc2SCC(=O)NNC(=O)c2ccco2)c1,nt,nt,i,i,i,i
Cc1ccccc1CNC(=O)c1oc2c(c1C)-c1nn(Cc3ccc(Cl)cc3)cc1CC2,i,nt,i,nt,i,nt
CCOc1cc(/C=N/Nc2nc(-c3cccs3)c(NC(C)=O)s2)ccc1O,?,?,i,19.7,?,i
Cc1cccc(C)c1OCC(=O)Nc1cccc(S(=O)(=O)N2CCCC2)c1,?,?,i,nt,i,nt
SMILES,LASV entry inh,Marburg entry inh,VACV Venus inh,Cycloheximide cs,Vaccinia mCherry,Shiga inhibitor
c1ccc(CNc2ncnc3ccccc23)cc1,?,?,?,i,i,i
CC(C)[C@H](NS(=O)(=O)c1ccccc1)C(=O)OCC(=O)Nc1ccc2c(c1)OCO2,i,i,i,i,i,i
O=C(N/N=C/C=C\c1ccccc1[N+](=O)[O-])c1cc(-c2ccc3ccccc3c2)n[nH]1,?,?,?,11,?,i
CCc1ccc(OCC(=O)Nc2ncn[nH]2)cc1,nt,nt,i,25,i,58
N#Cc1ccc(N2Cc3ccccc3C2=NC(=O)c2cccs2)cc1,i,?,i,38,i,+
O=C(/C=C/C=C/c1ccccc1)c1ccco1,nt,nt,i,51.3,i,102.8
CN(C)S(=O)(=O)c1ccc(N2CCN(S(=O)(=O)c3ccc(F)cc3)CC2)c(Cl)c1,?,?,10µM,i,10µM,i
CC(C)(C)C(=O)NN=C1CCC(c2ccccc2)CC1 (stereo unspecified),nt,nt,nt,19.1,nt,i
O=C(NC(=S)Nc1cccc([N+](=O)[O-])c1)C1CCCC1,i,i,i,33.9,i,52.2
COc1cc(-c2nnc(NC(=O)CCS(=O)(=O)c3ccc(F)cc3)o2)cc(OC)c1OC,i,i,?,nt,?,nt
Cn1cc(SCC(=O)Nc2nccs2)c2ccccc21,nt,nt,i,39.5,i,83.3
